Bioassay records from PubChem BioAssay.
A selection: hits, their analogues and other compounds. The true share with any hit is near 2.3%.
Pol eta inh = qHTS for Inhibitors of Polymerase Eta | DNA polymerase eta (Homo sapiens), Q9Y253 | recombinant Pol eta, fluorescent DNA replication assay | Potency, µM (series often up to 114 µM), inactives show top-dose activity change, negative = inhibition, actives largely listed as inhibitors | 390,000 compounds, 1.2% hits | AID 588591, 2011; further: on the % scale 0 is the no-effect control and ±100 the full control effect
Target sequence (Q9Y253 whole entry, looked up): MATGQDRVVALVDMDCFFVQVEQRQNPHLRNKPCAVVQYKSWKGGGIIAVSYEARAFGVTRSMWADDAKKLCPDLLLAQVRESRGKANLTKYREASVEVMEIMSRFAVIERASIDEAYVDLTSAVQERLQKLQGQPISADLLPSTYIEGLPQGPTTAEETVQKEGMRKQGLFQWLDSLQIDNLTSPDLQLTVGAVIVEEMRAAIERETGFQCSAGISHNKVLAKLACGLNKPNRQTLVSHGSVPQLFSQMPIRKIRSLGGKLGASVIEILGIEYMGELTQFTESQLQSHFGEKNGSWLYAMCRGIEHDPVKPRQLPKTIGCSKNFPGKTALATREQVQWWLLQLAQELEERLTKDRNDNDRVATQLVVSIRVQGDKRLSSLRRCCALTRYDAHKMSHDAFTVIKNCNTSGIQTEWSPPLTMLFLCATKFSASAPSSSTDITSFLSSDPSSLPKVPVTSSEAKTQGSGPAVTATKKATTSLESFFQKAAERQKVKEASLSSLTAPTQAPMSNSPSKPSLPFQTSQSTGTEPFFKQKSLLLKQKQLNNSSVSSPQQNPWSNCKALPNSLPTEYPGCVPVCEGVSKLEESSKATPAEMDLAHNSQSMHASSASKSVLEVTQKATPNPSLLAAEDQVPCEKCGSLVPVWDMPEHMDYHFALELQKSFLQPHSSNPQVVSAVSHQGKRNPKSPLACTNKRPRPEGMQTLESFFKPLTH
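Pol eta (10 nM) was preincubated with compounds for 15 min at room temperature, after which fluorescent replication substrate (50 nM final) was added to start the reaction. Fluorescence was read kinetically at 0 and 10 min.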
POLB inh = qHTS Assay for Inhibitors of DNA Polymerase Beta; Pol beta primer extension/strand displacement, fluorescence kinetic; 340,000 compounds, 1.3% hits; Potency, µM (top dose mostly 114 µM), inactives show top-dose activity change, negative = inhibition, actives largely listed as inhibitors; P06746; further: on the % scale 0 is the no-effect control and ±100 the full control effect
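Preincubation: enzyme (10 nM) with compound, 15 min, RT. Reaction: substrate added to 50 nM final. Reads: 0 and 10 min. Analysis: normalized, Hill fit.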
WRN helicase inh = qHTS for Inhibitors of WRN Helicase. Bifunctional 3'-5' exonuclease/ATP-dependent helicase WRN (Homo sapiens), Q14191. WRN helicase unwinding, fluorescent forked duplex, kinetic. Potency, µM (titrated, usually from 114 µM), without a hit: top-dose activity change, negative = inhibition, most hits filed as inhibitors. 360,000 compounds, 0.46% hits. AID 651768, 2012; further: on the % scale 0 is the no-effect control and ±100 the full control effect; nearly all actives have a fitted effect of over 55% in size
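WRN at 20 nM final preincubated with compound 15 min at room temperature; reaction started with 100 nM fluorophore/quencher forked duplex oligonucleotide and 2 mM ATP final. Unwinding followed kinetically by red fluorescence (ex 525, em 598 nm).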
POLK inh = qHTS for Inhibitors of Polymerase Kappa. 400,000 compounds, 0.53% hits. purified Pol kappa, fluorescent DNA synthesis assay, 10 min. Potency, µM (highest dose often 107 µM), inactives show at the highest dose activity, negative = inhibition, most hits filed as inhibitors; further: on the % scale 0 is the no-effect control and ±100 the full control effect
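10 nM Pol kappa was preincubated with compounds for 15 min at room temperature. Reaction started with 50 nM (final) substrate. Fluorescence read kinetically at 0 and 10 min.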
Pol iota inh = qHTS for Inhibitors of Polymerase Iota; Pol iota fluorescent replication assay, 10 min; Potency, µM (highest dose often 115 µM), for inactives: at the top dose activity, negative = inhibition, hits mostly inhibitors; DNA polymerase iota (Homo sapiens), Q9UNA4; 390,000 compounds, 1% hits; AID 588590, 2011
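Pol iota at 10 nM preincubated 15 min with compounds at room temperature; reaction started with fluorescent substrate, 50 nM final. Fluorescence read kinetically at 0 and 10 min; buffer-only wells as negative control.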
* hit, by the source's call; ! = not confirmed by another sample; [ ] = dose if it differs, or a comment. The call rests on the fitted dose curve; in most records, active means well fitted curve in the direction sought with a large enough effect; inconclusive means small, poorly fitted or top-dose-only effect, or another doubt; inactive means no such curve, though single readings can be large; an effect the other way counts as inactive or inconclusive. Potency means the concentration at half of the fitted maximal effect.

For O=c1[nH]c(=O)n(Cc2ccccc2Cl)c(O)c1/C=C1/C=CC=N1 the results were Pol eta inh inconclusive, POLB inh inconclusive, WRN helicase inh -18%, POLK inh inconclusive and Pol iota inh 45µM*.
CCCCC/C=C\C/C=C\C/C=C\C/C=C\CCCC(=O)O was read as POLK inh 13µM*!.
Screening N#CC(C#N)=Cc1ccc(N2CCOCC2)cc1 returned Pol eta inh -19%, POLB inh 1%, WRN helicase inh -1%, POLK inh -20% and Pol iota inh 12%.
CCn1c(O)c(C=Nc2ccc(N3CCOCC3)cc2)c(=O)n(CC)c1=S was read as Pol eta inh 71%, POLB inh 18µM*, WRN helicase inh 13%, POLK inh -9% and Pol iota inh 5%.
Screening CN(C)C1CSSSC1 returned POLK inh 18%[60.1 µM].
`C=CCN1C(=O)NC(=O)/C(=C/c2cnc(SC)nc2)C1=O` gave Pol eta inh -2%, POLB inh 30%, WRN helicase inh inconclusive, POLK inh -6% and Pol iota inh 2%.
`COC(=O)C1=Nc2ccccc2/C1=C\c1c(O)n(-c2ccc(Br)cc2)c(=O)[nH]c1=O` gave Pol eta inh 35µM*, POLB inh inconclusive, WRN helicase inh 50µM*, POLK inh -10% and Pol iota inh -6%.
Screening Cc1o[nH]c(=O)c1CC(N)C(=O)O (stereo unspecified) returned Pol eta inh 1%[57.1 µM], POLB inh -3%[57.1 µM], POLK inh 2%[60.1 µM] and Pol iota inh -10%[58.9 µM].
`O=c1[nH]c(=S)[nH]c(O)c1N=Nc1ccc(SC(F)F)cc1` gave Pol eta inh 9%, POLB inh -30%, WRN helicase inh -27%, POLK inh -16% and Pol iota inh inconclusive.
Oc1ccc2c3c1O[C@H]1c4c(c5ccccc5n4Cc4ccccc4)C[C@@]4(O)C(C2)N(CC2CC2)CC[C@]314 was read as POLK inh -4%[19.4 µM].
Screening Cc1ccc(NC(=O)COC(=O)/C=C/c2ccco2)cc1S(=O)(=O)N(C)C returned Pol eta inh 16µM*, POLB inh inconclusive, WRN helicase inh -26%, POLK inh -44% and Pol iota inh inconclusive.
`COc1ccc(N2C(=O)/C(=C/c3cccs3)C(=O)NC2=S)cc1` gave Pol eta inh 4%, POLB inh -1%, WRN helicase inh 45µM*, POLK inh -32% and Pol iota inh inconclusive.
`COc1ccccc1N1C(=O)NC(=O)/C(=C/c2ccc3c4c(cccc24)CC3)C1=O` gave Pol eta inh inconclusive, POLB inh -27%[57.1 µM], WRN helicase inh inconclusive, POLK inh -7% and Pol iota inh 2%.
CCOC(=O)CCN(SN(C)C(=O)Oc1cccc2c1OC(C)(C)C2)C(C)C was read as POLK inh 0%[60.1 µM].
`Cc1ccc(/C=C2\C(=O)NC(=S)N(c3ccccc3F)C2=O)s1` gave Pol eta inh inconclusive, POLB inh inconclusive, WRN helicase inh 50µM*, POLK inh inconclusive and Pol iota inh inconclusive.
CC1=C2C(=O)C3C(CC=C4C[C@@H](O)CC[C@@]43C)[C@@H]2CC[C@]12O[C@@H]1C[C@H](C)CN[C@H]1C2C (stereo partly specified) was read as POLK inh 11%[60.1 µM].
`O=C(Nc1cc(C(F)(F)F)cc(C(F)(F)F)c1)c1cc(Cl)ccc1O` gave POLK inh 30µM*!.
Screening O=c1c2ccccc2nc(/C=C/c2ccc(O)cc2)n1-c1cccc(O)c1 returned Pol eta inh 56µM*, POLB inh 4µM*, WRN helicase inh inconclusive, POLK inh inconclusive and Pol iota inh 25µM*.
Screening O=C(O)c1ccc(-n2c(O)c(/C=C3\C=Nc4ccccc43)c(=O)[nH]c2=O)cc1 returned Pol eta inh 50µM*, POLB inh -13%, WRN helicase inh -11%[11.6 µM], POLK inh -5% and Pol iota inh inconclusive.
For O=C1NC(=O)N(c2ccccc2)C(=O)/C1=C/c1ccc(Sc2ccccc2)o1 the results were Pol eta inh inconclusive, POLB inh 36%, WRN helicase inh 45µM*, POLK inh inconclusive and Pol iota inh 14%.
Screening CCOc1cc(OP(=S)(OC)OC)nc(CC)n1 returned POLK inh 13%[60.1 µM].
For CC(C)C[C@H]1C(=O)N2CCCC2[C@]2(O)O[C@](NC(=O)[C@@H]3C=C4c5cccc6[nH]cc(c56)CC4N(C)C3)(C(C)C)C(=O)N12 (stereo partly specified) the results were Pol eta inh -25%, POLB inh 0%, WRN helicase inh -1%, POLK inh inconclusive and Pol iota inh inconclusive.
For O=c1[nH]c(=S)[nH]c(O)c1N=Nc1ccc(S(=O)(=O)N2CCc3ccccc32)cc1 the results were Pol eta inh -13%, POLB inh 79µM*, WRN helicase inh -24%[57.1 µM], POLK inh -12% and Pol iota inh 39%.
`Cc1cc(C)cc(N2C(=O)NC(=O)/C(=C\c3cccn3-c3ccc(Cl)cc3)C2=O)c1` gave Pol eta inh 22µM*, POLB inh 6%, WRN helicase inh -12%[57.1 µM], POLK inh -11% and Pol iota inh inconclusive.
`CNC(=S)S` gave POLK inh 15%[60.1 µM].
Screening COc1cccc(N2C(=O)NC(=O)/C(=C/c3ccc4c(c3)Cc3ccccc3-4)C2=O)c1 returned Pol eta inh 1%, POLB inh -20%, WRN helicase inh 45µM*, POLK inh -17% and Pol iota inh inconclusive.
`COc1ccc2c(c1O)-c1cc(O)cc3c1[C@@H](C2)N(C)CC3` gave POLK inh -3%[19.4 µM].
For CC#C[C@]1(O)CC[C@H]2C3C=C(C)C4=CC(=O)C=C[C@]4(C)[C@H]3[C@@H](O)C[C@@]21C (stereo partly specified) the results were POLK inh 10%[60.1 µM].
